Results on 13 compounds are retold here after PubChem BioAssay (EPA / NIEHS).

In assay [1] the target is Estrogen receptor (Homo sapiens) (UniProt P03372). In words: CCTE_Deisenroth_AIME_384WELL_LUC_Active: CCTE's 384-well Estrogen Receptor Transactivation Assay with AIME metabolic competence (ERTA luciferase; metabolism positive), Deisenroth Lab (AID 2284030). The method in brief: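 Readout: bioluminescent luciferase induction in VM7Luc4E2 cells 24 hour after receiving medium from a 2 h rat hepatic S9 (induced, alginate microsphere) metabolism step. Concentrations 0.002 - 200 uM; activity scaled to 17beta-estradiol positive control.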
Chain of Estrogen receptor (Homo sapiens) (P03372 whole entry, looked up): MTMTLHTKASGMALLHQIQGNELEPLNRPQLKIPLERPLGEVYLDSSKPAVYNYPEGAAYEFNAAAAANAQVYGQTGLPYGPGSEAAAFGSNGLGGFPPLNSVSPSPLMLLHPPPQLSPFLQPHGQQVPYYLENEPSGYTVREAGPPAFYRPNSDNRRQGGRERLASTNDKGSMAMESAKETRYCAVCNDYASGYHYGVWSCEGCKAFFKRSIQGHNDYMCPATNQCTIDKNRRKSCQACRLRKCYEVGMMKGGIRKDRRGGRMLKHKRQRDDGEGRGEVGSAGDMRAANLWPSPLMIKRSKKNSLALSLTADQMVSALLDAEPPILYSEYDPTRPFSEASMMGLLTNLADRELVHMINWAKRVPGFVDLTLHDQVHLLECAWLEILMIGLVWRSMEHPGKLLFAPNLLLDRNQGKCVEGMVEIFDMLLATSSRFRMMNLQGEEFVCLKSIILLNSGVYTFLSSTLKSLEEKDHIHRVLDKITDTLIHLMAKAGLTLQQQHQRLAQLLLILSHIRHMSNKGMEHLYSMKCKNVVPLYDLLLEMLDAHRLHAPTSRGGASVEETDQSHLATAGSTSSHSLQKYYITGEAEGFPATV

Assay [2] has the same target. In words: CCTE_Deisenroth_AIME_384WELL_LUC_Inactive: CCTE's 384-well Estrogen Receptor Transactivation Assay without AIME metabolic competence (ERTA luciferase; metabolism negative), Deisenroth Lab (AID 2284038).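 Further: hits raise estrogen receptor luciferase signal so potencies reflect agonists.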 The method in brief: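 VM7Luc4E2 ER transactivation, luciferase bioluminescence after 24 h, using medium pre-incubated 2 h with S9-free alginate microspheres. Concentrations 0.002–200 uM; gain of signal fitted relative to 17beta-estradiol.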

Assay [3] shares this target. The experiment in a line: CCTE_Deisenroth_AIME_384WELL_LUC_Shift: CCTE's 384-well Estrogen Receptor Transactivation Assay with AIME metabolic competence data shift (ERTA luciferase; difference in metabolism positive and negative), Deisenroth Lab (AID 2284041; active means hit-call score of the fitted dose curve at least 0.9, where 1 is the maximum; inactive means score below 0.9;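 further: shift is response with S9 minus without S9 so positive means metabolism raised ER signal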). In a few lines: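 Chemicals (0.002–200 uM, 10 points) pre-incubated 2 h with alginate-encapsulated induced male Sprague Dawley rat liver S9 or S9-free, then medium applied 24 h to VM7Luc4E2 cells; luciferase. Endpoint is per-concentration difference, S9-positive minus negative.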

For assay [4] the target is unchanged. The experiment in a line: CCTE_Deisenroth_AIME_96WELL_LUC_Active: CCTE's 96-well Estrogen Receptor Transactivation Assay with AIME metabolic competence (ERTA luciferase; metabolism positive), Deisenroth Lab (AID 2284023). In a few lines:
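Metabolism-positive mode: induced rat hepatic S9 in alginate microspheres conditions test solutions (0.002 - 200 uM, 10 points) for 2 hours. VM7Luc4E2 ER luciferase reporter cells then exposed 24 h; positive-direction fit against 17beta-estradiol, n=4 typical.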

The nature of assay [5]: CCTE_Shafer_MEA_dev_firing_rate_mean: CCTE's Neural Network Formation Assay for Mean Firing Rate, Shafer Lab (AID 2284031; active means hit-call score of the fitted dose curve at least 0.9, where 1 is the maximum; inactive means score below 0.9;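 on AC50: curve fitted for loss of firing so AC50 reflects decreased mean firing rate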). In a few lines: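 Steps: seed rat cortical cells (1.5 x 10^5/well) with laminin on PEI-coated MEA; dose day 0; record DIV 5/7/9/12, full media and compound exchange after DIV 5 and 9 recordings; compute well-mean firing rate AUC.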
A short description of assay [6]: CCTE_Shafer_MEA_dev_active_electrodes_number: CCTE's Neural Network Formation Assay for Number of Active Electrodes, Shafer Lab (AID 2284040).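 On AC50: potency for loss of active electrodes versus DMSO so lower counts are hits.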 The method in brief:
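Counts electrodes per well firing at least 5 spikes/min, recorded on days 5, 7, 9 and 12 in rat cortical cultures dosed continuously from plating (treatment refreshed DIV 5, 9). Value is the area under the curve over recordings, fitted downward relative to DMSO.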

Assay [7] can be described thus: CCTE_Shafer_MEA_dev_burst_rate: CCTE's Neural Network Formation Assay for Burst Rate, Shafer Lab (AID 2284042; active means hit-call score of the fitted dose curve at least 0.9, where 1 is the maximum; inactive means score below 0.9;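 on AC50: potency for loss of burst rate below DMSO control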). In a few lines: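 Exposure ran continuously over 12 days of network development in rat cortical cultures, with compound refreshed during full media changes on DIV 5 and 9. Single-electrode bursts per recording time, well-mean over active electrodes, trapezoidal AUC across days 5–12, fitted downward relative to DMSO.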

The nature of assay [8]: CCTE_Shafer_MEA_dev_bursting_electrodes_number: CCTE's Neural Network Formation Assay for Number of Bursting Electrodes, Shafer Lab (AID 2284043). The method in brief:
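Rat cortical primary neurons, 48-well MEA, 16 electrodes/well; dosing DIV 0–12, re-dosed with full media change DIV 5, 9. Recordings DIV 5/7/9/12, AxIS adaptive spike detector; bursting electrode = ≥1 burst/2 min. AUC across days; loss of signal vs DMSO.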

A short description of assay [9]: CCTE_Shafer_MEA_dev_per_burst_interspike_interval: CCTE's Neural Network Formation Assay for Burst Interspike Interval, Shafer Lab (AID 2284044; active means hit-call score of the fitted dose curve at least 0.9, where 1 is the maximum; inactive means score below 0.9). The method in brief: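 Readout is the average time between spikes inside single-electrode bursts, taken as a well mean across bursting electrodes. Cortical neurons from rat developed networks on MEA plates under continuous 12-day exposure; recordings on days 5, 7, 9 and 12 were integrated by trapezoidal AUC.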

A short description of assay [10]: CCTE_Shafer_MEA_dev_burst_duration_mean: CCTE's Neural Network Formation Assay for Mean Burst Duration, Shafer Lab (AID 2284045; active means hit-call score of the fitted dose curve at least 0.9, where 1 is the maximum; inactive means score below 0.9). The method in brief: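 Rat cortical cultures, 1.5 x 10^5 cells/well with laminin drop; continuous dosing days 0–12, media plus treatment refreshed DIV 5, 9. AxIS adaptive spike detection; mean single-electrode burst duration, AUC over four recordings, negative direction vs DMSO.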

Assay [11] can be described thus: CCTE_Shafer_MEA_dev_interburst_interval_mean: CCTE's Neural Network Formation Assay for Mean Interburst Interval, Shafer Lab (AID 2284046; active means hit-call score of the fitted dose curve at least 0.9, where 1 is the maximum; inactive means score below 0.9;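 further: well-mean interburst interval of bursting electrodes as AUC over four recording days; curve fitted for decrease in interburst interval relative to DMSO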). In a few lines:
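Primary rat cortical neurons on PEI-coated 48-well MEA plates (laminin added with cells at plating) (16 electrodes/well), exposed from plating day 0 with renewal at DIV 5 and 9. Mean inter-burst interval averaged over bursting electrodes, AUC across days 5, 7, 9, 12; DMSO baseline.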

A short description of assay [12]: CCTE_Deisenroth_AIME_384WELL_CTox_Active: Cytotoxicity Assessment (CTOX) in CCTE's 384-well Estrogen Receptor Transactivation Assay with AIME metabolic competence (metabolism positive), Deisenroth Lab (AID 2284037).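 Further: chemicals first conditioned 2 h by alginate-bound induced rat liver S9 before cells; activity means signal loss indicating cell death.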 The method in brief: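 Chemicals pre-incubated 2 hours with alginate-immobilised phenobarbital/beta-naphthoflavone-induced male Sprague Dawley rat liver S9, then conditioned medium applied 24 hour to VM7Luc4E2 cells. Viability by fluorogenic protease substrate; 10-point series 0.002 - 200 uM.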

Assay [13] is described as follows: CCTE_Deisenroth_AIME_384WELL_CTox_Inactive: Cytotoxicity Assessment (CTOX) in CCTE's 384-well Estrogen Receptor Transactivation Assay without AIME metabolic competence (metabolism negative), Deisenroth Lab (AID 2284039).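 Further: cell viability via live-cell protease substrate cleaved to fluorescent probe; loss of fluorescence signal means loss of viability.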 The method in brief: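 Fluorescent protease-substrate viability readout after 24 h exposure of VM7Luc4E2 cells to conditioned medium. Chemicals (0.002–200 uM) first sat 2 h over alginate-water beads, no S9. Data fitted bidirectionally, loss of signal meaning viability loss.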

For assay [14], the target named is Estrogen receptor (Homo sapiens) (UniProt P03372). The experiment in a line: CCTE_Deisenroth_AIME_96WELL_LUC_Inactive: CCTE's 96-well Estrogen Receptor Transactivation Assay without AIME metabolic competence (ERTA luciferase; metabolism negative), Deisenroth Lab (AID 2284025). In a few lines: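 Metabolism-negative arm: chemicals (0.002–200 uM, 10 points) incubated 2 h with alginate-water microspheres, then medium moved onto VM7Luc4E2 cells for 24 h luciferase read-out. Positive direction vs 17beta-estradiol; n≥4 experiments.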

Assay [15] is described as follows: CCTE_Deisenroth_AIME_96WELL_CTox_Active: Cytotoxicity Assessment (CTOX) in CCTE's 96-well Estrogen Receptor Transactivation Assay with AIME metabolic competence (metabolism positive), Deisenroth Lab (AID 2284028). The method in brief:
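Cytotoxicity in VM7Luc4E2 breast cells after 24 h exposure to medium from a 2 h metabolic pre-incubation with induced rat hepatic S9 in alginate microspheres; fluorescent live-cell protease readout, 10-point series 0.002–200 uM, n=4.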

Assay [16] in a line: CCTE_Deisenroth_AIME_96WELL_CTox_Inactive: Cytotoxicity Assessment (CTOX) in CCTE's 96-well Estrogen Receptor Transactivation Assay without AIME metabolic competence (metabolism negative), Deisenroth Lab (AID 2284029). In a few lines:
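Metabolism-negative mode: alginate-water lids without rat S9, 2 h pre-incubation of 10-point series (0.002 - 200 uM). Conditioned medium on VM7Luc4E2 cells 24 h; loss of fluorescent live-cell protease signal marks cytotoxicity.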

Results filed as inconclusive are left out. Active and inactive are the calls of the source. How the source made its calls, unless noted: active means hit-call score of the fitted dose curve at least 0.9, where 1 is the maximum; inconclusive means response in the unintended direction; inactive means score below 0.9.

For `COC(=O)CCCCC(=O)OC`, the call in assay [1], in [2] and in assay [3] was inactive.
For the compound `c1ccc2c(c1)Cc1ccccc1-2`, the call in [4], in assay [5], in [6], in assay [7], in assay [8] and in [9] was inactive. Besides, the call in assay [10] and in [11] was inactive.
For the compound `CC1=C(/C=C/C(C)=C/C=C/C(C)=C/C(=O)O)C(C)(C)CCC1`, the AC50 in assay [5] was 2.98 µM (active); in assay [6], 15 µM (active); in [7], 4.01 µM (active); in assay [11], 3.54 µM (active). Moreover, the call in assay [9] and in assay [10] was inactive.
As to `OC1CCCCC1`, the result in [1], in [12], in assay [2], in [13] and in [3] was inactive.
`COCC(C)OCC(C)O` (centres undefined): the result in assay [1], in assay [12], in [2] and in [3] was inactive.
For `CCCCCCCC(=O)O`, the compound was classed as inactive in [12], in assay [2] and in [13]. Also, the AC50 in assay [3] was 42.1 µM (active).
In the case of `CCN(CC)CCNc1ccc(CNC=O)c2sc3ccc(OC)cc3c(=O)c12`, the AC50 is 130 µM (active) in assay [12], 26.2 µM (active) in [2], 120 µM (active) in assay [13] and 5.72 µM (active) in [3].
Regarding `CC(O)CO` (centres undefined), the compound was called inactive in assay [5], in assay [6], in assay [7], in [8], in assay [9] and in [10]. Moreover, the outcome in assay [11] was inactive.
On to `N#C[C@@H]1CC(F)(F)CN1C(=O)CNC1CC2CCC(C1)N2c1ncccn1` (some centres undefined), for which the outcome in assay [1], in assay [12], in assay [2], in assay [13] and in assay [3] was inactive.
In the case of `c1ccc2cc3c(ccc4ccccc43)cc2c1`, the AC50 is 11.8 µM (active) in assay [4], 5.25 µM (active) in assay [14], 53.8 µM (active) in assay [1] and 64.2 µM (active) in assay [3]. For the same compound, the compound was called inactive in assay [15], in assay [16], in [5], in assay [13], in [6] and in [7]. Also, the outcome in [8], in [9], in assay [10] and in assay [11] was inactive.
Turning to `CCCCC[C@H](O)CC(=O)CCc1ccc(O)c(OC)c1`, the values for the AC50 in assay [4] and in assay [14] were 26 µM (active) and 24.9 µM (active), respectively. In addition, the result in assay [15] and in [16] was inactive.
`CCCCCCC(=O)O`: the outcome in assay [1], in [2] and in assay [3] was inactive.
With `C[C@@H]1C[C@H]2[C@@H]3CCC4=CC(=O)C=C[C@]4(C)[C@@]3(F)[C@@H](O)C[C@]2(C)[C@@]1(O)C(=O)COP(=O)(O)O`, the outcome in assay [12] and in [3] was inactive.

One may read the AC50 as the midpoint of the concentration-response curve, whichever way the signal moves.
